This is part of a sample that, as a whole, favours compounds with a hit. Of some 83,000 tested, about 20% had one in any assay.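 48-hour exposure, single concentration, 96-well plates; percent growth endpoint where 0 means no net growth. Active: below 10.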 Unmarked numbers belong to inactive results. Active and inactive are the calls of the source.

One test deals with SW-620 colon. The experiment in a line: NCI-60 one-dose screen, 48 h (100 = growth as untreated, 0 = no growth, -100 = all killed). The settings on record: 10 µM unless noted.
As for `CC(C)C(C)(C)C(=O)C(C)(C)C(C)(C)C`, the growth was 106%.
As for `Cc1[nH]nc(C(N)=O)c1[N+](=O)[O-]`, the growth is 91%.
The same measure, in the same setting: to `CCC(C)c1c(N)n(S(=O)(=O)c2ccc(C)cc2)oc1=O` (stereo not given) belongs 105%; to `C/C(=N\O)c1ccccn1`, 94%.
Still for that read-out and setting: to `NC(=O)NCCO` belongs 103%.
Same read-out and setting: as for `O=S1(=O)c2ccccc2Oc2ccccc21`, the figure is 95%; as for `CCN(C(C)=O)c1ccc([N+](=O)[O-])cc1`, 98.2%.
For the compound `CC(C)C(=O)OCCOc1ccc(C(C)(C)C)cc1`, the growth is 92.2%.
The same measure, in the same setting: as for `O=C(Oc1ccccc1Cl)c1ccc(Cl)cc1Cl`, the figure is 98.9%; as for `CC(=O)NC(O)C(Cl)Cl` (stereo not given), 114%.
In the case of `NNc1ncccn1`, the growth was 94.7%.
Regarding `Ic1cccs1`, the growth was 104%.
On the same count and under the same terms, to `N#CC1(O)CCCCC1` belongs 110%.
The same measure, in the same setting: as for `COC(=O)c1cccc([N+](=O)[O-])c1`, the figure is 105%; as for `COC1OC(C(O)C(O)CO)C(O)C(O)C1O` (stereo not given), 105%.
The same measure, in the same setting: to `COc1cccc(C(=O)O)c1OC` belongs 100%; to `CC(=O)Oc1c(Cl)cccc1-c1ccccc1`, 96.4%.
For the compound `OCCc1ccc(Cl)cc1`, the growth is 105%.
The same measure, in the same setting: as for `CC(C)(N)CO[C@H]1C[C@H]2CC[C@@]1(C)C2(C)C`, the figure is 88.1%; as for `O=C(NCc1ccccc1)c1cccc([N+](=O)[O-])c1`, 99.2%.
Still for that read-out and setting: as for `NNc1ncnc2c1ncn2C1OC(CO)C(O)C1O` (stereo not given), the figure is 21.4%; as for `CCOC(C=O)OCC`, 108%; as for `C=CCS(C)(=O)=O`, 95.4%.
On to `O=C(CC(CC(=O)c1ccccc1)c1ccccn1)c1ccccc1`, for which the growth was 101%.
Still for that read-out and setting: as for `Cc1ccc(C2CCCCC2)cc1Br`, the figure is 99.1%; as for `C/C(=N\Nc1ccc([N+](=O)[O-])cc1[N+](=O)[O-])c1ccc(Br)cc1`, 101%.
Still for that read-out and setting: as for `C/C(=N\N=C(/C)c1cccc([N+](=O)[O-])c1)c1cccc([N+](=O)[O-])c1`, the figure is 101%; as for `CCCCCC(=O)OCCC1CCCCC1`, 98.4%; as for `O=C(Nc1cccc(Cl)c1)c1ccc(Cl)cc1Cl`, 92.7%.
The same measure, in the same setting: to `CC(C)C1CCC(C)C(O)C1` (stereo not given) belongs 98%; to `O=C(O)c1ccc([N+](=O)[O-])cc1S(=O)(=O)O`, 105%; to `CSc1nc2[nH]ncc2c(=O)[nH]1`, 95.4%.
On to `CCN(C(=O)Nc1ccccc1Cl)c1ccccc1`, for which the growth is 108%.
Same read-out and setting: as for `C=C(C)COc1ccc(C(C)(C)C)cc1`, the figure is 101%; as for `C1C[S+]2CC[S+]1CC2`, 101%.
As for `Oc1ccc(CCC2CCNc3ccccc32)cc1` (stereo not given), the growth was 97.2%.
The same measure, in the same setting: to `CC(CC(CCC(=O)O)(c1ccccc1)c1ccccc1)N(C)C` (stereo not given) belongs 109%.
Still for that read-out and setting: to `CCCNS(=O)(=O)c1ccc(Cl)cc1` belongs 96.2%.

A further test relates to MCF7 breast. The description is as above. The settings on record: 10 µM unless noted.
With `CC(C)C(C)(C)C(=O)C(C)(C)C(C)(C)C`, the growth was 97%.
Still for that read-out and setting: to `Cc1[nH]nc(C(N)=O)c1[N+](=O)[O-]` belongs 97.4%; to `CCC(C)c1c(N)n(S(=O)(=O)c2ccc(C)cc2)oc1=O` (stereo not given), 108%; to `C/C(=N\O)c1ccccn1`, 99.9%.
Same read-out and setting: as for `NC(=O)NCCO`, the figure is 98.3%.
Still for that read-out and setting: to `O=S1(=O)c2ccccc2Oc2ccccc21` belongs 87.8%; to `CCN(C(C)=O)c1ccc([N+](=O)[O-])cc1`, 98.1%.
As for `CC(C)C(=O)OCCOc1ccc(C(C)(C)C)cc1`, the growth was 95.4%.
Same read-out and setting: as for `O=C(Oc1ccccc1Cl)c1ccc(Cl)cc1Cl`, the figure is 84.6%.
On the same count and under the same terms, to `CC(=O)NC(O)C(Cl)Cl` (stereo not given) belongs 93.7%; to `NNc1ncccn1`, 101%; to `Ic1cccs1`, 97.9%.
The same measure, in the same setting: as for `COC(=O)c1cccc([N+](=O)[O-])c1`, the figure is 104%; as for `COC1OC(C(O)C(O)CO)C(O)C(O)C1O` (stereo not given), 97.1%; as for `COc1cccc(C(=O)O)c1OC`, 87.2%.
As to `CC(=O)Oc1c(Cl)cccc1-c1ccccc1`, the growth is 101%.
On the same count and under the same terms, as for `OCCc1ccc(Cl)cc1`, the figure is 93.7%; as for `CC(C)(N)CO[C@H]1C[C@H]2CC[C@@]1(C)C2(C)C`, 92.5%.
Still for that read-out and setting: to `O=C(NCc1ccccc1)c1cccc([N+](=O)[O-])c1` belongs 97.8%; to `NNc1ncnc2c1ncn2C1OC(CO)C(O)C1O` (stereo not given), 6.39% (active); to `CCOC(C=O)OCC`, 95.4%.
The same measure, in the same setting: as for `C=CCS(C)(=O)=O`, the figure is 96.3%; as for `O=C(CC(CC(=O)c1ccccc1)c1ccccn1)c1ccccc1`, 107%; as for `Cc1ccc(C2CCCCC2)cc1Br`, 96.9%.
As for `C/C(=N\Nc1ccc([N+](=O)[O-])cc1[N+](=O)[O-])c1ccc(Br)cc1`, the growth was 97.2%.
Same read-out and setting: to `C/C(=N\N=C(/C)c1cccc([N+](=O)[O-])c1)c1cccc([N+](=O)[O-])c1` belongs 86.8%.
Same read-out and setting: as for `CCCCCC(=O)OCCC1CCCCC1`, the figure is 107%; as for `O=C(Nc1cccc(Cl)c1)c1ccc(Cl)cc1Cl`, 83.3%.
Still for that read-out and setting: as for `CC(C)C1CCC(C)C(O)C1` (stereo not given), the figure is 100%; as for `O=C(O)c1ccc([N+](=O)[O-])cc1S(=O)(=O)O`, 104%.
With `CSc1nc2[nH]ncc2c(=O)[nH]1`, the growth is 98.1%.
Same read-out and setting: to `CCN(C(=O)Nc1ccccc1Cl)c1ccccc1` belongs 100%; to `C=C(C)COc1ccc(C(C)(C)C)cc1`, 98.5%.
Still for that read-out and setting: to `C1C[S+]2CC[S+]1CC2` belongs 103%.
Still for that read-out and setting: as for `Oc1ccc(CCC2CCNc3ccccc32)cc1` (stereo not given), the figure is 98.6%.
`CC(CC(CCC(=O)O)(c1ccccc1)c1ccccc1)N(C)C` (stereo not given): the growth is 91.2%.
Consider `CCCNS(=O)(=O)c1ccc(Cl)cc1`, for which the growth was 93.3%.

Source of the values: PubChem BioAssay (NCI).
